# Where “and” joins values, the source holds several entries; their conditions need not be identical. Identical values can stand only once. Screen size: about 5,500 compounds; about 2,000 (36%) were called active. Roughly 18% stayed inconclusive and do not appear here. The list shows a part of the results. Unmarked numbers belong to inactive results. Rule as the data show it: active = normalized growth mostly below about 0.91 (no sharp cut-off); inconclusive = no clear call, values can overlap the other calls; inactive = mostly above about 0.92.
# Assay: chemical genetic growth profiling, strain panel (AID 1159580);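 also: tested at 20 µM; growth read once vehicle control cultures reached saturation at 30 °C; 1 = growth at the plate median or of vehicle wells; lower values mean less growth of the strain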
# Conditions: S. cerevisiae deletion strains, growth OD
compound,measurement,setting,value
C[C@H]1COc2c(N3CCN(C)CC3)c(F)cc3c(=O)c(C(=O)O)cn1c23,normalized growth,"locus YAL013W, strain DEP1, hits give low values",1
same,normalized growth,"locus YAL021C, strain ccr4, hits give low values",1.02
same,normalized growth,"locus YAL026C, strain drs2, hits give low values",1.03
same,normalized growth,"locus YAL030W, strain snc1, hits give low values",1.02
same,normalized growth,"locus YBR009C, strain hhf1, hits give low values",1.01
same,normalized growth,"locus YBR021W, strain FUR4, hits give low values",0.995
same,normalized growth,"locus YBR023C, strain chs3, hits give low values",1.02
same,normalized growth,"locus YBR171W, strain sec66, hits give low values",1.04
same,normalized growth,"locus YBR229C, strain ROT2, hits give low values",1
same,normalized growth,"locus YBR231C, strain swc5, hits give low values",1.02
same,normalized growth,"locus YBR279W, strain paf1, hits give low values",1.02
same,normalized growth,"locus YCL011C, strain gbp2, hits give low values",0.259 (active)
same,normalized growth,"locus YCL016C, strain dcc1, hits give low values",1.02
same,normalized growth,"locus YCL029C, strain bik1, hits give low values",1.02
same,normalized growth,"locus YCL061C, strain MRC1, hits give low values",1.04
same,normalized growth,"locus YCL069W, strain vba3, hits give low values",1.02
same,normalized growth,"locus YCR088W, strain abp1, hits give low values",1.02
same,normalized growth,"locus YDL005C, strain med2, hits give low values",1.04
same,normalized growth,"locus YDL035C, strain GPR1, hits give low values",1.02
same,normalized growth,"locus YDL040C, strain nat1, hits give low values",1.02
same,normalized growth,"locus YDL074C, strain BRE1, hits give low values",1.01
same,normalized growth,"locus YDL101C, strain DUN1, hits give low values",0.999
same,normalized growth,"locus YDL134C, strain PPH21, hits give low values",1.01
same,normalized growth,"locus YDL185W, strain tfp1, hits give low values",1.02
same,normalized growth,"locus YDL192W, strain arf1, hits give low values",1.02
same,normalized growth,"locus YDR001C, strain nth1, hits give low values",1.02
same,normalized growth,"locus YDR069C, strain doa4, hits give low values",1.04
same,normalized growth,"locus YDR101C, strain arx1, hits give low values",1.01
same,normalized growth,"locus YDR137W, strain rgp1, hits give low values",0.989
same,normalized growth,"locus YDR150W, strain NUM1, hits give low values",0.999
same,normalized growth,"locus YDR159W, strain sac3, hits give low values",1.03
same,normalized growth,"locus YDR162C, strain NBP2, hits give low values",0.989
same,normalized growth,"locus YDR195W, strain ref2",0.993
same,normalized growth,"locus YDR297W, strain sur2, hits give low values",1.02
same,normalized growth,"locus YDR318W, strain mcm21, hits give low values",1.02
same,normalized growth,"locus YDR334W, strain swr1, hits give low values",1.01
same,normalized growth,"locus YDR335W, strain msn5, hits give low values",1.02
same,normalized growth,"locus YDR388W, hits give low values",1.01
same,normalized growth,"locus YDR392W, strain spt3, hits give low values",1.04
same,normalized growth,"locus YDR502C, strain sam2, hits give low values",1.01
same,normalized growth,"locus YEL003W, strain gim4, hits give low values",1.01
same,normalized growth,"locus YEL037C, strain rad23, hits give low values",1.03
same,normalized growth,"locus YEL061C, strain CIN8 (second series), hits give low values",1.04
same,normalized growth,"locus YEL061C, strain CIN8, hits give low values",0.993
same,normalized growth,"locus YER015W, strain faa2, hits give low values",1.01
same,normalized growth,"locus YER016W, strain bim1, hits give low values",1.02
same,normalized growth,"locus YER110C, hits give low values",1.02
same,normalized growth,"locus YER111C, strain swi4, hits give low values",1.03
same,normalized growth,"locus YER155C, strain BEM2 (second series), hits give low values",1.03
same,normalized growth,"locus YER155C, strain BEM2, hits give low values",1.01
same,normalized growth,"locus YER167W, strain BCK2, hits give low values",1
same,normalized growth,"locus YFR010W, strain ubp6, hits give low values",1.03
same,normalized growth,"locus YGL078C, strain dbp3, hits give low values",1.02
same,normalized growth,"locus YGL086W, strain mad1, hits give low values",1.01
same,normalized growth,"locus YGL167C, strain pmr1, hits give low values",1.03
same,normalized growth,"locus YGL173C, strain kem1, hits give low values",1.01
same,normalized growth,"locus YGL227W, strain vid30, hits give low values",1.02
same,normalized growth,"locus YGL240W, strain doc1, hits give low values",1.02
same,normalized growth,"locus YGL248W, strain PDE1, hits give low values",1
same,normalized growth,"locus YGL253W, strain hxk2, hits give low values",1.01
same,normalized growth,"locus YGR078C, strain PAC10, hits give low values",0.998
same,normalized growth,"locus YGR135W, strain pre9, hits give low values",1.01
same,normalized growth,"locus YGR229C, strain SMI1, hits give low values",0.989
same,normalized growth,"locus YGR252W, strain gcn5, hits give low values",0.996
same,normalized growth,"locus YHR013C, strain ard1, hits give low values",1.02
same,normalized growth,"locus YHR027C, strain rpn1, hits give low values",1.01
same,normalized growth,"locus YHR030C, strain SLT2, hits give low values",1.01 and 0.977
same,normalized growth,"locus YHR079C, strain IRE1 (second series), hits give low values",1.01
same,normalized growth,"locus YHR079C, strain IRE1, hits give low values",0.991
same,normalized growth,"locus YHR094C, strain hxt1, hits give low values",1.01
same,normalized growth,"locus YHR129C, strain ARP1, hits give low values",1.01
same,normalized growth,"locus YHR142W, strain chs7, hits give low values",1.02
same,normalized growth,"locus YHR200W, strain rpn10, hits give low values",1.02
same,normalized growth,"locus YIL066C, strain RNR3, hits give low values",1
same,normalized growth,"locus YIL073C, strain SPO22, hits give low values",1.05
same,normalized growth,"locus YIL125W, strain kgd1, hits give low values",1.01
same,normalized growth,"locus YIR030C, strain dcg1, hits give low values",1.03
same,normalized growth,"locus YJL092W, strain hpr5, hits give low values",1.03
same,normalized growth,"locus YJL095W, strain BCK1 (second series), hits give low values",1.02
same,normalized growth,"locus YJL095W, strain BCK1, hits give low values",1.02 and 0.996
same,normalized growth,"locus YJL115W, strain asf1, hits give low values",1.04
same,normalized growth,"locus YJL129C, strain trk1, hits give low values",1.04
same,normalized growth,"locus YJL134W, strain LCB3, hits give low values",1
same,normalized growth,"locus YJL154C, strain vps35, hits give low values",1.01
same,normalized growth,"locus YJL164C, strain tpk1, hits give low values",1.01
same,normalized growth,"locus YJL166W, strain qcr8, hits give low values",1.02
same,normalized growth,"locus YJL168C, strain set2, hits give low values",1.01
same,normalized growth,"locus YJL187C, strain SWE1 (second series), hits give low values",1.01
same,normalized growth,"locus YJL187C, strain SWE1, hits give low values",1.01
same,normalized growth,"locus YJR043C, strain POL32, hits give low values",0.998
same,normalized growth,"locus YJR066W, strain TOR1, hits give low values",0.944

# From PubChem BioAssay AID1159580 (chemical genetic matrix, 2015)
